The text below walks through data of publication PMC5540273 (PLoS ONE, 2017).
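Also: KINOMEscan kinase panel screen.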

For one assay, the system named is DYRK2. The following applies: concentration: 1 μM, replicates: in singlicate; n = 1.
On to `CN1C(=O)C(Nc2cc(Cl)c(O)c(Cl)c2)=C(c2ccc(Cl)cc2)C1=O` [SB-404321], for which the “%Inh” value turned out to be 0%.

`CCC(=O)c1c(-c2ccccc2)c2cc(Cl)ccc2c(=O)n1Cc1cc(C(=O)NC2CC2)n(C)n1`: the “%Inh” value is 2%.

On to `COc1cccc(C2=C(Nc3cccc(C(=O)O)c3)C(=O)NC2=O)c1` [SB-390770], for which the “%Inh” value was 0%.

Consider `O=C(Nc1ccc2c(c1)OCO2)NC1CCN(c2ccnc(NCc3ccc(F)cc3)n2)CC1` [GSK1379859], for which the “%Inh” value was 5%.

Take `COc1cc2nccc(Nc3cccc(Oc4ccccc4)c3)c2cc1OC.Cl` [GW284543]: the “%Inh” value is 11%.

As for `COc1cc(Nc2nccc(N3CCC(NC(=O)C(C)c4ccc(Cl)cc4)C3)n2)cc(OC)c1OC` (stereo not shown) [GSK1379757], the “%Inh” value is 0%.

Regarding `Cc1ccccc1COc1cc(-n2cnc3cc(Cl)ccc32)sc1C(N)=O` [GW813349], the “%Inh” value stood at 19%.

Consider `CCC(=O)c1c(-c2ccccc2)c2cc(Cl)ccc2c(=O)n1Cc1cc(S(C)(=O)=O)n(CCC(C)(C)O)n1`, for which the “%Inh” value is listed as 62%.

For `Cc1nn2c(=O)cc(N3CCOCC3)nc2n1Cc1cccc(Cl)c1Cl` [GSK2342769], the “%Inh” value is given as 0%.

In the case of `COc1ccc(Nc2nccc(N3CCC(NS(=O)(=O)c4ccc(NC(C)=O)cc4)C3)n2)cc1` (stereo not shown) [GSK1379729], the “%Inh” value worked out at 3%.

With `Cc1cccc(-c2nc(Nc3ccc4c(cnn4C)c3)c3ccccc3n2)n1` [GW876731], the “%Inh” value is listed as 11%.

Consider `C[C@@H]1CC[C@H](C(=O)NC2CCCCC2)CN1c1cc(-c2ccc3c(N)n[nH]c3c2)nc(N)n1` [GSK2291363], for which the “%Inh” value turned out to be 20%.

Regarding `COc1cc2ncn(-c3cc(OCc4ccncc4Br)c(C(N)=O)s3)c2cc1OC` [GW854278], the “%Inh” value turned out to be 30%.

Consider `Cc1ccc(-c2ccc3c(ccc4sc5c(c43)NC[C@@H](C)N=C5N(C)C)n2)cn1`, for which the “%Inh” value came to 0%.

For the molecule `COc1ccc(-c2coc3ccc(-c4nnc(SCc5cccc(C#N)c5)o4)cc23)cc1`, the “%Inh” value turned out to be 2%.

In the case of `Cc1cc(Nc2nc(-c3cccc(C)n3)nc3ccccc23)ccn1` [GW872411], the “%Inh” value worked out at 0%.

With `Cl.NS(=O)(=O)c1cccc(Nc2cc(-c3ccc(F)cc3)n[nH]2)c1` [GW824645], the “%Inh” value turned out to be 24%.

As to `CC(C)(C)c1ccc(C(=O)Nc2cn3cc(-c4ccccc4)ccc3n2)cc1`, the “%Inh” value was 37%.

Consider `CCn1c(-c2ccoc2)nc2cnccc21` [SB-733887], for which the “%Inh” value is 6%.

In the case of `Nc1n[nH]c2nnc(-c3ccccc3)c(-c3ccccc3)c12` [GW554060], the “%Inh” value came to 20%.

As to `CN(C)c1cc(-c2ccc3c(N)n[nH]c3c2)nc(N)n1` [GSK2219329], the “%Inh” value is reported as 67%.

Turning to `Nc1ncnc2c1ncn2-c1cccc(F)c1` [SKF-97560], the “%Inh” value is 13%.

`Nc1nc(-c2ccccc2F)c(-c2ccnc3ccccc23)s1` [GW560459]: the “%Inh” value is 0%.

Regarding `CCn1c(-c2nonc2N)nc2ccccc21` [SB-693162/GW549034], the “%Inh” value is 37%.

Take `Cc1ccc(Oc2ccc(Nc3ncnc4cc[nH]c34)cc2C)cn1`: the “%Inh” value came out at 0%.

As to `Cc1nnc(-c2ccc(C)c(-c3ccc(C(=O)O)cc3)c2)o1` [GW608005], the “%Inh” value stood at 8%.

Turning to `CCS(=O)c1ccc(-c2coc3ccc(-c4nnc(C)o4)cc23)cc1` (stereo not shown), the “%Inh” value was 0%.

As for `COC(=O)c1c(-c2ccccc2)c2cc(C)ccc2c(=O)n1Cc1ccccc1`, the “%Inh” value is reported as 0%.

In the case of `Nc1nccc2scc(-c3ccc4c(c3)CCN4C(=O)Cc3ccccc3)c12` [GSK2576924], the “%Inh” value is 20%.

In the case of `OCCCNc1nccc(-c2c(-c3cccc(C(F)(F)F)c3)nn3cc(C(F)(F)F)ccc23)n1` [GW630813], the “%Inh” value was 0%.

`O=c1cc(N2CCOCC2)nc2n(Cc3ccc(F)c(Cl)c3)ccn12` [GSK2297099]: the “%Inh” value is 0%.

Take `Cc1nnc(-c2ccc3ncn(-c4ccc(S(C)=O)cc4)c3c2)o1` (stereo not shown): the “%Inh” value worked out at 7%.

Consider `COC(=O)c1c(-c2ccccc2)c2cc(Br)ccc2c(=O)n1Cc1ccc(NC(=O)CCC(=O)O)cc1`, for which the “%Inh” value was found to be 8%.

For the molecule `COc1cc(OC)cc(-c2cc3cnc(N)nc3nc2NC(=O)NC(C)(C)C)c1`, the “%Inh” value is 0%.

For `Nc1ncnc2c1ncn2-c1ccc(Cl)cc1` [AH2635], the “%Inh” value is on record as 2%.

On to `Cl.c1ccc(Cn2cnc3cc(Nc4ncnc5ccccc45)ccc32)cc1` [GW272142], for which the “%Inh” value stood at 21%.

As to `CCC(=O)c1c(-c2ccccc2)c2cc(Cl)ccc2c(=O)n1Cc1ccc(C(=O)O)cc1`, the “%Inh” value was 15%.

Another assay relates to EGFR. The following applies: concentration: 1 μM, replicates: in singlicate; n = 1.
As for `CN1C(=O)C(Nc2cc(Cl)c(O)c(Cl)c2)=C(c2ccc(Cl)cc2)C1=O` [SB-404321], the “%Inh” value amounted to 52%.

As for `CCC(=O)c1c(-c2ccccc2)c2cc(Cl)ccc2c(=O)n1Cc1cc(C(=O)NC2CC2)n(C)n1`, the “%Inh” value was found to be 0%.

Turning to `COc1cccc(C2=C(Nc3cccc(C(=O)O)c3)C(=O)NC2=O)c1` [SB-390770], the “%Inh” value is on record as 12%.

`O=C(Nc1ccc2c(c1)OCO2)NC1CCN(c2ccnc(NCc3ccc(F)cc3)n2)CC1` [GSK1379859]: the “%Inh” value was 44%.

As for `COc1cc2nccc(Nc3cccc(Oc4ccccc4)c3)c2cc1OC.Cl` [GW284543], the “%Inh” value came out at 40%.

Consider `COc1cc(Nc2nccc(N3CCC(NC(=O)C(C)c4ccc(Cl)cc4)C3)n2)cc(OC)c1OC` (stereo not shown) [GSK1379757], for which the “%Inh” value amounted to 23%.

As to `Cc1ccccc1COc1cc(-n2cnc3cc(Cl)ccc32)sc1C(N)=O` [GW813349], the “%Inh” value amounted to 2%.

Take `CCC(=O)c1c(-c2ccccc2)c2cc(Cl)ccc2c(=O)n1Cc1cc(S(C)(=O)=O)n(CCC(C)(C)O)n1`: the “%Inh” value was determined as 31%.

Turning to `Cc1nn2c(=O)cc(N3CCOCC3)nc2n1Cc1cccc(Cl)c1Cl` [GSK2342769], the “%Inh” value stood at 25%.

As to `COc1ccc(Nc2nccc(N3CCC(NS(=O)(=O)c4ccc(NC(C)=O)cc4)C3)n2)cc1` (stereo not shown) [GSK1379729], the “%Inh” value amounted to 36%.

As to `Cc1cccc(-c2nc(Nc3ccc4c(cnn4C)c3)c3ccccc3n2)n1` [GW876731], the “%Inh” value is 0%.

Take `C[C@@H]1CC[C@H](C(=O)NC2CCCCC2)CN1c1cc(-c2ccc3c(N)n[nH]c3c2)nc(N)n1` [GSK2291363]: the “%Inh” value was found to be 45%.

As to `COc1cc2ncn(-c3cc(OCc4ccncc4Br)c(C(N)=O)s3)c2cc1OC` [GW854278], the “%Inh” value came out at 27%.

In the case of `Cc1ccc(-c2ccc3c(ccc4sc5c(c43)NC[C@@H](C)N=C5N(C)C)n2)cn1`, the “%Inh” value was determined as 23%.

Turning to `COc1ccc(-c2coc3ccc(-c4nnc(SCc5cccc(C#N)c5)o4)cc23)cc1`, the “%Inh” value turned out to be 0%.

In the case of `Cc1cc(Nc2nc(-c3cccc(C)n3)nc3ccccc23)ccn1` [GW872411], the “%Inh” value amounted to 0%.

With `Cl.NS(=O)(=O)c1cccc(Nc2cc(-c3ccc(F)cc3)n[nH]2)c1` [GW824645], the “%Inh” value is listed as 0%.

Consider `CC(C)(C)c1ccc(C(=O)Nc2cn3cc(-c4ccccc4)ccc3n2)cc1`, for which the “%Inh” value was found to be 5%.

Turning to `CCn1c(-c2ccoc2)nc2cnccc21` [SB-733887], the “%Inh” value was determined as 24%.

With `Nc1n[nH]c2nnc(-c3ccccc3)c(-c3ccccc3)c12` [GW554060], the “%Inh” value was found to be 36%.

`CN(C)c1cc(-c2ccc3c(N)n[nH]c3c2)nc(N)n1` [GSK2219329]: the “%Inh” value was 43%.

`Nc1ncnc2c1ncn2-c1cccc(F)c1` [SKF-97560]: the “%Inh” value is 9%.

For `Nc1nc(-c2ccccc2F)c(-c2ccnc3ccccc23)s1` [GW560459], the “%Inh” value stood at 36%.

As for `CCn1c(-c2nonc2N)nc2ccccc21` [SB-693162/GW549034], the “%Inh” value was found to be 0%.

For the molecule `Cc1ccc(Oc2ccc(Nc3ncnc4cc[nH]c34)cc2C)cn1`, the “%Inh” value was 71%.

For the molecule `Cc1nnc(-c2ccc(C)c(-c3ccc(C(=O)O)cc3)c2)o1` [GW608005], the “%Inh” value is on record as 22%.

For `CCS(=O)c1ccc(-c2coc3ccc(-c4nnc(C)o4)cc23)cc1` (stereo not shown), the “%Inh” value worked out at 5%.

`COC(=O)c1c(-c2ccccc2)c2cc(C)ccc2c(=O)n1Cc1ccccc1`: the “%Inh” value was 0%.

In the case of `Nc1nccc2scc(-c3ccc4c(c3)CCN4C(=O)Cc3ccccc3)c12` [GSK2576924], the “%Inh” value was 21%.

Consider `OCCCNc1nccc(-c2c(-c3cccc(C(F)(F)F)c3)nn3cc(C(F)(F)F)ccc23)n1` [GW630813], for which the “%Inh” value is given as 26%.

Take `O=c1cc(N2CCOCC2)nc2n(Cc3ccc(F)c(Cl)c3)ccn12` [GSK2297099]: the “%Inh” value amounted to 18%.

Consider `Cc1nnc(-c2ccc3ncn(-c4ccc(S(C)=O)cc4)c3c2)o1` (stereo not shown), for which the “%Inh” value is on record as 0%.

Consider `COC(=O)c1c(-c2ccccc2)c2cc(Br)ccc2c(=O)n1Cc1ccc(NC(=O)CCC(=O)O)cc1`, for which the “%Inh” value amounted to 0%.

As for `Nc1ncnc2c1ncn2-c1ccc(Cl)cc1` [AH2635], the “%Inh” value came to 15%.

As to `Cl.c1ccc(Cn2cnc3cc(Nc4ncnc5ccccc45)ccc32)cc1` [GW272142], the “%Inh” value is 20%.

On to `CCC(=O)c1c(-c2ccccc2)c2cc(Cl)ccc2c(=O)n1Cc1ccc(C(=O)O)cc1`, for which the “%Inh” value was 0%.
